The whole screen tested about 420,000 compounds, of which about 64,000 (15%) were called active. About 27% were inconclusive and are not listed. Calls come from the whole dose curve; as a rule, active = well fitted inhibition curve with a large enough effect; inconclusive = small, poorly fitted or top-dose-only effect; inactive = flat fitted curve, though single readings scatter. Only a sample is shown.
assay: qHTS for Inhibitors of human tyrosyl-DNA phosphodiesterase 1 (TDP1): qHTS in cells in absence of CPT; details: DT40 Tdp1-/- hTDP1 cells, no CPT, ATP luminescence, 48 h; activity change, negative = growth inhibition: at 46.2 µM (top of the series); note: nearly all actives have a fitted effect of over 55% in size
Outline: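 No-CPT arm: Tdp1-/-;hTDP1 DT40 cells (400/well) plus compounds, incubated ≥48 hr at 37 °C. Readout CellTiter-Glo luminescence.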
% is set by controls: 0 for no effect and ±100 for the full control effect; potency is the fitted concentration of half-maximal effect.

Row | Compound | activity change, negative = growth inhibition | Potency
1 | O=C(Cn1nnc(-c2ccc(CN3CCOCC3)cc2)n1)NC1CCCCC1 | -2.3% (inactive) | –
2 | COc1ccc(OCC(=O)N2CCN(C(=O)COc3ccccc3)CC2)cc1 | -0.321% (inactive) | –
3 | Cc1cccc(C)c1NC(=O)N1CC(C)OC(C)C1 (configuration not stated) | 19.8% (inactive) | –
4 | NC(=O)CC[C@@H]1NC(=O)[C@@H]2CCCN2C(=O)c2cc([N+](=O)[O-])cc(F)c2NCCC[C@@H](C(N)=O)NC1=O | -5.72% (inactive) | –
5 | COc1ccc(CCNC(=O)CN2CCC(n3nnc4cc(F)ccc43)CC2)cc1OC | -21.5% (inactive) | –
6 | CCc1nc(N2CCN(C(C)=O)CC2)c2c3c(sc2n1)CCCC3 | -15% (inactive) | –
7 | O=C1N[C@H](Cc2c[nH]c3ccccc23)COC(=O)[C@H](Cc2ccc(F)cc2)C/C=C\C[C@H]1CC(=O)N(CCO)Cc1ccccc1 | – | 16.4 µM (active)
8 | CCOc1ccc(-c2cn(S(=O)(=O)c3cccc4nsnc34)nc2N)cc1 | -13.4% (inactive) | –
9 | Cc1ccc(C)c(Cn2c(CCCNC(=O)C3CCCCC3)nc3ccccc32)c1 | – | 16.4 µM (active)
10 | Cc1cc(C)cc(NC(=O)N2CCCCCCC2)c1 | -17.7% (inactive) | –
11 | O=C(NCC1CCCCC1)c1cc(S(=O)(=O)N2CCCCC2)ccc1N1CCOCC1 | 2.24% (inactive) | –
12 | COc1cccc(N2CCN(C(=O)C3CCCN(S(=O)(=O)c4cnc[nH]4)C3)CC2)c1 (configuration not stated) | -25% (inactive) | –
13 | O=S(=O)(c1ccc2nc(NCc3ccccc3Cl)ccc2c1)N1CCCCC1 | – | 10.3 µM (active)
14 | COc1ccc(N(CC(=O)NC(C)(C)C)C(=O)c2ccco2)cc1 | -10.6% (inactive) | –
15 | CCOCCCNC(=O)C(NC(=O)CNC(=O)c1ccccc1)c1ccc(OC)cc1 (configuration not stated) | 4.34% (inactive) | –
16 | CS/C(=C\C(=O)c1ccco1)Nc1ccccc1Cl | -29.9% (inactive) | –
17 | COC(=O)CN(c1nc(C)c(Cl)c(OC)n1)S(=O)(=O)c1ccc(C)cc1 | -18.2% (inactive) | –
18 | Cc1occc1C(=O)NC1CCCN(Cc2ccc(CC(C)C)cc2)C1 (configuration not stated) | – | 20.6 µM (active)
19 | CNC(=S)N1CCC(NC(=O)C(Cc2ccc(F)cc2)NC(C)=O)CC1 (configuration not stated) | -8.04% (inactive) | –
20 | c1ccc2c(c1)OC1OC2Oc2ccccc21 | -15.1% (inactive) | –
21 | COc1cncc(-c2cnc3sc(NCCc4ccccn4)nn23)c1 | – | 13 µM (active)
22 | O=C(CSCc1cccs1)N1CCCC1 | -13.6% (inactive) | –

Row | Compound | activity change, negative = growth inhibition | Potency
23 | COc1ccc(CCNC(=S)N2CCN(S(=O)(=O)c3ccc(Cl)cc3)CC2)cc1 | -6.86% (inactive) | –
24 | O=C(CSc1nc2c(c(=O)[nH]1)CN(Cc1ccc3c(c1)OCO3)CC2)Nc1cc(F)ccc1F | -18.4% (inactive) | –
25 | Cc1cc(C)nc(NC2=NCC(=O)N2c2ccc(Cl)cc2)n1 | -7.59% (inactive) | –
26 | COc1ccc(Cc2nnc(SC)[nH]c2=O)cc1 | 13.9% (inactive) | –
27 | COc1ccc(C(=O)O/N=C(\N)c2ccccn2)cc1[N+](=O)[O-] | -20.5% (inactive) | –
28 | Cc1cccc(CCNC(=O)c2ccc3c(c2)nc2n3CCC(C)C2)c1 (configuration not stated) | – | 18.4 µM (active)
29 | COc1cccc(C(=O)NNC(=O)c2cccc(F)c2)c1 | -17% (inactive) | –
30 | CCOC(=O)CSC1=N/C(=C/c2ccc(-n3cncn3)cc2)C(=O)N1C(C)=O | – | 11.6 µM (active)
31 | CCOc1ccc(NC(=O)c2ccc(NC(=O)COC(=O)c3ccc(NC(=O)CC#N)cc3)cc2)cc1 | -0.473% (inactive) | –
32 | O=C(c1ccc2c(c1)OCCO2)C1CCN(S(=O)(=O)c2cccc(F)c2)CC1 | -28% (inactive) | –
33 | COc1ccc(CCNCc2c(-c3ccccc3)n(C)c3ccccc23)cc1 | – | 16.4 µM (active)
34 | Cc1nn(CC(=O)N/N=C/c2ccc(F)cc2)c(C)c1[N+](=O)[O-] | 4.7% (inactive) | –
35 | CCOC(=O)C1=NN(c2ccc(Cl)cc2)/C(=C/C2=NCCc3cc(OC)c(OC)cc32)S1 | -3.61% (inactive) | –
36 | Cc1cccc(S(=O)(=O)N(C)C[C@H]2OCc3cnnn3CCCC(=O)N([C@@H](C)CO)C[C@H]2C)c1 | -6.15% (inactive) | –
37 | OCCNc1ncnc2oc(-c3ccco3)c(-c3ccco3)c12 | – | 20 µM (active)
38 | Cn1c(=O)c2c(nc(CN3CCOCC3)n2Cc2ccccc2)n(C)c1=O | -21.3% (inactive) | –
39 | CSc1cccc(NC(=S)N(C(C)C)C(C)c2ccccn2)c1 (configuration not stated) | – | 8.2 µM (active)
40 | CCOc1ccc(Nc2nc(Cl)nc(N3CCN(c4ccc(OC)cc4)CC3)n2)cc1 | – | 13 µM (active)
41 | CC(C)c1cc(C(=O)O)n[nH]1 | -6.63% (inactive) | –
42 | Cc1ccccc1Nc1scc(-c2ccc(Br)cc2)[n+]1-c1ccccc1C | – | 29.1 µM (active)
43 | OC1CSc2nc3ccccc3n2C1 (configuration not stated) | 4.08% (inactive) | –
44 | O=S(=O)(c1ccc(Br)cc1)c1nnn2c1nc(NC1CCCCCC1)c1sccc12 | -5.37% (inactive) | –

Row | Compound | activity change, negative = growth inhibition | Potency
45 | O=c1ccn(Cc2ccccc2Cl)cc1 | -7.73% (inactive) | –
46 | CCOC(=O)c1ccccc1NS(=O)(=O)c1ccc(OC)cc1 | – | 14.6 µM (active)
47 | Cc1ccccc1NC(=O)NCc1ccco1 | 8.72% (inactive) | –
48 | CC1=CC(=NNS(=O)(=O)c2ccc([N+](=O)[O-])cc2)CC(C)(C)C1 | -5.62% (inactive) | –
49 | CCCC1OC23CCCCC2C(C#N)(C#N)C1(C#N)C(=N)O3 (configuration not stated) | – | 5.8 µM (active)
50 | N#CC1=C(N)N(c2ccc(F)cc2)C(=O)C1 | -14.7% (inactive) | –
51 | O=C1COc2ccc(C(=O)CSc3ccc(Br)cc3)cc2N1 | – | 16.4 µM (active)
52 | Cc1cn([C@H]2C[C@H](O)[C@@H](CNC(=O)[C@H](N)Cc3cccnc3)O2)c(=O)[nH]c1=O | 2.17% (inactive) | –
53 | CCOC(=O)c1cc(-c2sc(NC(=O)c3ccccc3)nc2C)n(CCO)n1 | – | 6.51 µM (active)
54 | Cc1nc2ccc(S(=O)(=O)N(C)CC(=O)NC(C)c3ccccc3)cc2s1 (configuration not stated) | 3.67% (inactive) | –
55 | COC(=O)c1oc2ccc(Br)cc2c1NC(C)=O | -24.5% (inactive) | –
56 | COc1cc(NS(=O)(=O)c2ccc(NC(=O)CN3C(=O)c4ccccc4C3=O)cc2)ncn1 | 0.218% (inactive) | –
57 | Cc1cc(C)nc(SCC(=O)N(C)C)n1 | 13.2% (inactive) | –
58 | CCc1ccc(CNC(=O)c2cc3c(=O)n(CC)c4ccccc4c3s2)cc1 | – | 29.1 µM (active)
59 | CCOC(=O)CSc1nc2c(sc(=S)n2CCc2ccccc2)c(=O)n1Cc1ccco1 | – | 16.4 µM (active)
60 | CSc1ccc(Cl)c(C(=O)OCC(=O)N2CCNC2=O)c1 | -20.3% (inactive) | –
61 | Oc1ccc(-c2[nH]ncc2-c2nc3ccccc3s2)c(O)c1 | 10.6% (inactive) | –
62 | CCc1nc2cc(C(=O)NCC3CCS(=O)(=O)C3)cc(NC(=O)c3ccccc3OC)c2n1C (configuration not stated) | -6.3% (inactive) | –
63 | CCn1cc(/C=C(\NC(=O)c2cc(OC)c(OC)c(OC)c2)C(=O)N2CCN(C)CC2)c2ccccc21 | 1.95% (inactive) | –
64 | Cn1c(C(=O)NCCN2CCc3ccccc3C2)cc2c(=O)[nH]c3ccccc3c21 | – | 16.4 µM (active)
65 | CCOC(=O)c1c(C)[nH]c(C)c1S(=O)(=O)N(C)CC(=O)Nc1ccccc1C | -10.7% (inactive) | –
66 | NC(=O)NCCCC(=O)O | 25.5% (inactive) | –

Row | Compound | activity change, negative = growth inhibition | Potency
67 | O=C(Cc1ccc(Cl)c(Cl)c1)Nc1ccc(SC(F)F)cc1 | -118% (inactive) | –
68 | O=C(Cc1ccc(F)cc1)NC1CCCC1 | -18.7% (inactive) | –
69 | CCOc1ccc(/C=C(\C#N)c2nc3ccccc3c(=O)[nH]2)cc1OC | -28% (inactive) | –
70 | COc1cccc(CNC(=O)C(NS(=O)(=O)c2ccc3nc(C)sc3c2)C(C)C)c1 (configuration not stated) | -22.3% (inactive) | –
71 | CC1=NN(c2cccc(Cl)c2)C(=O)C12CC(C)=C(C)CS2 (configuration not stated) | -20.8% (inactive) | –
72 | O=C(Nc1cc(C(F)(F)F)ccc1Cl)c1ccc2c(c1)CCN2S(=O)(=O)c1ccccc1 | – | 11.6 µM (active)
73 | CCS(=O)(=O)c1ccc(O)c(NC(=O)COc2ccc(Cl)cc2)c1 | -25.9% (inactive) | –
74 | CN(C)CCCNC(=S)N1CCC(c2nc3ccccc3[nH]2)CC1 | 10.9% (inactive) | –
75 | Cc1cc(C(=O)OCC(=O)NCc2ccco2)c(C)n1-c1ccccc1 | – | 2.06 µM (active)
76 | Cc1ccc(CN2CCN(Cc3ccc(OCCO)cc3)CC2CCO)o1 (configuration not stated) | 9.04% (inactive) | –
77 | COC(=O)Cc1ccc(N(Cc2ccccc2F)S(=O)(=O)c2ccc(Br)cc2)cc1 | – | 20.6 µM (active)
78 | CCOC(=O)C1=C(NC(=S)NC(=O)c2ccccc2)c2ccccc2CC1(C)C | -29% (inactive) | –
79 | Cc1cccc(C)c1NC(=O)CNC(=O)C1CCCC1 | -2.99% (inactive) | –
80 | CCN1C(=NCc2ccc(OC)cc2)N[C@@H](CCc2ccccc2)[C@H](C(=O)NCc2ccc(OC)cc2)[C@H]1C | – | 9.2 µM (active)
81 | CCN(CC(=O)N1CCCC1)S(=O)(=O)c1ccc(F)cc1 | 6.24% (inactive) | –
82 | CN(c1ccccc1)S(=O)(=O)c1ccc(Cl)c(C(=O)OCC(N)=O)c1 | -29.5% (inactive) | –
83 | COc1ccc(CCC(=O)N2CCN(S(=O)(=O)c3ccc(OC)cc3)CC2)cc1 | -32.4% (inactive) | –
84 | Cc1ccc(C(=O)C(=S)N2CCOCC2)cc1 | -1.15% (inactive) | –
85 | CC(=O)N1CCN(S(=O)(=O)c2c(F)cc(F)c(Cl)c2F)CC1 | -23.5% (inactive) | –
86 | CCOC(=O)C1CCN(C(=O)COc2cc(C)c(Br)c(C)c2)CC1 | -22.3% (inactive) | –
87 | Cn1c(-c2ccc(F)cc2)cnc1SCC(=O)NNC(=O)Cc1ccccc1 | -20.8% (inactive) | –
88 | O=C(Nc1nnc(CCOCCOCCc2nnc(NC(=O)c3ccco3)s2)s1)c1ccco1 | -5.18% (inactive) | –

Row | Compound | activity change, negative = growth inhibition | Potency
89 | Cn1c2c(c(=O)n(C)c1=O)CN(Cc1ccco1)CN2 | 4.5% (inactive) | –
90 | CCOc1ccc(/C=N/NC(=O)CSc2ccccn2)cc1O | -21% (inactive) | –
91 | C[C@@H]1CC2=C(C(=O)OC(C)(C)O2)[C@@H](C2CC2)O1 | -9.87% (inactive) | –
92 | O=C(CN1CCCSc2ccccc21)N1CCN(S(=O)(=O)c2cccc(F)c2)CC1 | – | 7.31 µM (active)
93 | CCOC(=O)C(C)N(c1ccccc1Cl)S(C)(=O)=O (configuration not stated) | -1.47% (inactive) | –
94 | NC(=O)c1ccsc1NC(=O)c1ccco1 | -9.46% (inactive) | –
95 | COc1cc(OC)cc(C(=O)Nc2ccc(-c3nc4ccccc4o3)c(O)c2)c1 | – | 16.4 µM (active)
96 | Cc1ccc(S(=O)(=O)N2CCN(C(=O)CCC(=O)NC3CCCc4ccccc43)CC2)cc1 (configuration not stated) | -21.4% (inactive) | –
97 | CC(C)(C)CN1CCNC(=O)C1CC(=O)NC1Cc2ccccc2C1 (configuration not stated) | 1.76% (inactive) | –
98 | Nn1c(SCC(=O)NC2CCCC2)nnc1-c1ccccc1F | -8.8% (inactive) | –
99 | COC(=O)[C@H](CCSC)NC(=O)Nc1ccc(OC)cc1 | 8.53% (inactive) | –
100 | COc1cc(C(=O)OCCCN2CCOCC2)cc(OC)c1OC | 11.1% (inactive) | –
101 | COc1ccc(NC(=O)CC2C(=O)NC3CCCCC3N2C(=O)c2ccc(F)cc2)cc1 (configuration not stated) | -19.5% (inactive) | –
102 | Cc1cc(Cl)c(S(=O)(=O)Nc2ccc3c(c2)OCCO3)cc1OCC(N)=O | -29.7% (inactive) | –
103 | CCOc1ccc(CC(=O)NC2CCN(Cc3ccccc3)CC2)cc1 | -0.44% (inactive) | –
104 | CC(C)(C)C1CCC(OC(=O)CCC(=O)Nc2ccccc2)CC1 (configuration not stated) | -2.86% (inactive) | –
105 | Cc1cccn2c(=O)c3cc(C(=O)NC4CCCCC4)sc3nc12 | -18.7% (inactive) | –
106 | C=CCOC(=O)C1=C[C@@H](c2ccc3c(c2)OCO3)C[C@@H](OCCCCO)O1 | -79.5% (inactive) | –
107 | CC(C)(C)OC(=O)C1=C(CO)CS[C@@H]2[C@H](NC(=O)Cc3ccccc3)C(=O)N12 | – | inactive

From PubChem BioAssay AID686978 (National Center for Advancing Translational Sciences (NCATS), 2013)
